Screens from PubChem BioAssay.
VACV mCherry inh – inhibitors of vaccinia virus infection (mCherry reporter signal) | Potency, µM (highest dose often 36.5 µM), for the others: at the top dose activity change, negative = inhibition, actives largely listed as inhibitors | AID 720579 | Vaccinia virus mCherry reporter infection, fluorescence | actives 0.63% (n = 310,000); calls by dose curve; tested in A549 cells; also: potency is read from the fitted curve at half-maximal effect; nearly all actives have a fitted effect of over 35% in size
FMDV antiviral – antivirals against foot and mouth disease virus. FMDV antiviral cell-based qHTS. Potency, µM (doses to about 57.9 µM), without a hit: at the highest dose activity change, negative = inhibition, hits mostly inhibitors. actives 1.2% (n = 410,000); calls by dose curve; tested in HEK293T cells; also: read-out not given here; potency is read from the fitted curve at half-maximal effect; nearly all actives have a fitted effect of over 45% in size
Vaccinia Venus – vaccinia inhibition (Venus reporter); Potency, µM (highest dose often 36.5 µM), for inactives: top-dose activity change, negative = inhibition, most hits filed as inhibitors; actives 0.46% (n = 330,000); Vaccinia virus Venus reporter expression, fluorescence; calls by dose curve; tested in A549 cells; also: potency is read from the fitted curve at half-maximal effect; nearly all actives have a fitted effect of over 30% in size
Marburg entry inh – Marburg virus entry inhibition. Potency, µM (series often up to 37.8 µM), for the others: at the top dose activity change, negative = inhibition, hits mostly inhibitors. AID 540276. Marburg virus pseudotyped entry inhibition, cell reporter. actives 1.8% (n = 300,000); calls by dose curve; tested in HEK293 cells; also: potency is read from the fitted curve at half-maximal effect
Lassa entry inh – blocks Lassa virus binding to or entry into cells; Lassa virus pseudotype entry inhibition, cell reporter; actives 1.2% (n = 300,000); Potency, µM (doses to about 37.9 µM), for the others: at the highest dose activity change, negative = inhibition, most hits filed as inhibitors; calls by dose curve; tested in HEK293 cells; also: potency is read from the fitted curve at half-maximal effect; nearly all actives have a fitted effect of over 50% in size
HCMV inh – human cytomegalovirus inhibition. actives 4.5% (n = 410,000). activity change, negative = inhibition, % at 57.5 µM. HFF cells, HCMV-luciferase reporter, 72 h; stronger effect = lower value; in the data active = activity change below about -60%; inconclusive = no clear call, values can overlap the other calls; inactive = above about -39%
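HFF cells seeded 16 h at 37C, treated with compounds, infected with luciferase-reporter HCMV at MOI 1 PFU/cell; luciferase read at 72 h post infection, normalized to buffer-only and Salinomycin controls.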
Numbers without * were called inactive; i = inactive; ? = inconclusive; . = no result given; ! = a repeat was not active; [ ] = another dose, or the depositor's remark. An excerpt weighted towards active compounds, which were near 6.5% of everything screened. % is scaled to controls: 0 for no effect and ±100 for the full control effect.

SMILES | VACV mCherry inh | FMDV antiviral | Vaccinia Venus | Marburg entry inh | Lassa entry inh | HCMV inh
C=CCN1c2ccccc2[C@]23C[C@@H](C(=O)OC)N(C(=O)Nc4ccccc4F)C2=NC(C(=O)OC)=C(C(=O)OC)[C@H]13 | . | . | . | 2.9%[14.2 µM] | . | .
COc1ccc(S(=O)(=O)n2nc(-n3c(C)ccc3C)c3c(F)cccc32)cc1OC | -19.8% | -25.6% | -17.9% | 8.91µM* | ? | -32.2
CN(C)S(=O)(=O)c1ccc(SCC(=O)Nc2cccc(S(=O)(=O)N3CCCC3)c2)nc1 | . | -24.4% | . | . | . | -4.4
C=CCOc1ccc(CNc2nccs2)cc1OCC | . | -4.5% | -19.6% | 14.4% | -4.6% | -63.6*
CCCOc1ccc(/C=C/C(=O)Nc2sc(C)c(C)c2C(=O)OCC)cc1OC | -5.4% | -0.9% | -10.3% | . | 9.2%[46.1 µM] | -5.2
CCOC(=O)c1sc(NC(=O)c2cc(-c3ccc(C)cc3)nc3ccccc23)c(C#N)c1C | -16.5% | ? | -11.9% | 17.6% | 4.7% | -102.8*
Oc1cccc(NC(=S)Nc2ccc(SC(F)F)cc2)c1 | -15.6% | -1.0% | -18.7% | ? | 3.6% | -7.4
Cc1cccc(NC(=O)/C(C#N)=C/c2cn(CC(=O)NCc3ccco3)c3ccccc23)c1C | -17.7% | 0.0% | -27.7% | -44.8% | -26.5% | -82.3*
O=S(=O)(c1ccc2ncsc2c1)N1CCN(c2nc(-c3cccs3)nc3ccccc23)CC1 | i | . | -19.4% | . | . | .
COc1cc2c(NC3CCN(C)CC3)nc(N3CCCN(C)CC3)nc2cc1OCCCCN(C)C | ? | . | 10µM* | . | . | .
COc1c(C)cc(Br)cc1C(=O)Nc1ccccc1N1CCN(C(=O)c2ccccc2)CC1 | -9.3% | 0.0% | -5.6% | -16.9%[46.1 µM] | ? | -11.0
O=C1NC(=O)N(c2ccccc2)C(=O)/C1=C\C=C\c1ccccc1 | i[7.34 µM] | 12.6µM* | -8.3%[7.34 µM] | 0.8%[46.1 µM] | -1.9% | 41.4
Cc1cc2cc(C)c3nnc(SCC(=O)NCc4ccco4)n3c2cc1C | -24.0% | . | -22.0% | ? | -12.7% | -79.2*
O=C(COC(=O)C1(c2ccccc2F)CCCC1)NCc1cccs1 | -4.8% | -24.4% | -3.5% | ? | ? | -69.4*
CC(C)=CCCC(C)=CCN1C(=O)[C@@]2(C[C@@H](C)C[C@@H](C)O2)c2ccccc21 | . | . | . | -6.8%[14.2 µM] | . | .
N/C(Cc1ccc(Cl)cc1)=N\OC(=O)Cc1ccc([N+](=O)[O-])cc1 | i | -8.6% | -8.1% | 4.5% | ? | -12.8
O=C(CCc1ccccc1)NNC(=O)c1ccccn1 | . | 3.3% | . | . | . | -75.5*
CC(CCN1CCCc2nc(C)c(C)cc21)=NOC[C@@H](C)[C@H](OCc1ccccc1)C(C)C | . | . | . | -23.6%[14.2 µM] | . | .
O=C(Cc1ccc(NC(=O)N2CCSc3ncccc32)cc1)NCc1ccccc1Cl | -12.0% | ? | -2.7% | . | 4.3%[46.1 µM] | 8.7
CCn1cc(C(=O)NCCc2ccc(C)cc2)c(=O)c2cc(S(=O)(=O)N(C)C)ccc21 | i | -21.2% | -23.0% | 9.2%[46.1 µM] | -2.3%[46.1 µM] | -11.5
CCN1CCN(Cc2c(O)ccc3oc(C)c(C(=O)Nc4cccc(C(F)(F)F)c4)c23)CC1 | -14.9% | 0.0% | -11.0% | ? | ? | -31.0
C=CCNC(=S)NNC(=O)c1ccc(OCCC)cc1 | . | -24.5% | -8.7% | 17.8% | -3.4% | -19.3
Cc1[nH]c2ccccc2c1C(=O)c1c(N)[nH]c(C(=O)c2ccccc2)c1-c1ccc(Cl)cc1 | . | . | . | . | . | 6.2
CCS(=O)(=O)c1oc(-c2ccc(F)cc2)nc1S(=O)(=O)c1ccccc1 | ? | 17.8µM* | ? | ? | ? | -99.0*
Cc1ccc(NC(=O)c2cc(-c3cccs3)nc3ccccc23)c(C)c1 | -11.2% | ? | -1.8% | ? | 4.9%[46.1 µM] | 7.3
SMILES | VACV mCherry inh | FMDV antiviral | Vaccinia Venus | Marburg entry inh | Lassa entry inh | HCMV inh
CN1CCN(C(c2ccccn2)c2cc(Cl)c3cccnc3c2O)CC1 (stereo unspecified) | -21.5% | -25.8% | -25.4% | . | . | -14.0
Clc1cccc(CN2CCc3c([nH]c4ccccc34)C2)c1 | ? | -16.9% | -28.1% | 8.91µM* | ? | 57.3
COc1ccc2c(c1)CCC1[C@@H]2CCC2(C)[C@@H](NCCCCCCN3C(=O)C=CC3=O)CC[C@@H]12 (stereo partly specified) | . | -8.0% | . | . | . | .
Nc1ccc2[nH]ncc2c1 | i | -17.4% | -13.2% | 15.0% | -5.9% | -61.3*
CCCOc1ccc(C(=O)Nc2ccc(S(=O)(=O)NC3=NCCCCC3)cc2)cc1 | 8.91µM* | -26.1% | ? | ? | -23.7% | -61.7*
CN(Cc1ccc(Cl)c(Cl)c1)C(C(=O)NCc1ccccc1)c1ccc(C(F)(F)F)cc1 (stereo unspecified) | 11.2µM* | -9.0% | ? | . | . | ?
Cc1ccccc1-c1noc(CSc2nnc(Cc3ccccc3)n2-c2ccc(F)cc2)n1 | i | 0.0% | -17.6% | ? | ? | 12.0
CC12C=C(C=Cc3ccccc3)C(C)(C1)C(c1ccccc1)CC2=O (stereo unspecified) | . | . | . | -4.1%[14.2 µM] | . | .
O=C(Nc1ccc(Oc2ccccc2)cc1)c1cnc2n(c1=O)CCS2 | ? | ? | -28.3% | . | . | -85.8*
COc1cc(CNc2ccc3[nH]c(=O)[nH]c3c2)ccc1OCc1cccc(C)c1 | ? | -16.1% | ? | -20.1% | ? | -66.1*
Cc1cc2oc(C(=O)Nc3ccc(S(=O)(=O)N4CCC(C)CC4)cc3)cc(=O)c2cc1C | -19.1% | -18.9% | -6.6% | 21.2%[46.1 µM] | 4.3%[46.1 µM] | 16.1
CCC1(C)NC(=O)N(/N=C/c2ccc(C)s2)C1=O (stereo unspecified) | . | 54.6% | . | . | . | -98.3*
Cc1cccc(CS(=O)(=O)c2ncc(Cl)c(C(=O)Nc3nc4ccc(F)cc4s3)n2)c1 | ? | 15.8µM* | ? | 2.4%[46.1 µM] | ? | -60.3*
CC(=O)Nc1ccc(Nc2ncnc3c2c(-c2ccccc2)cn3-c2ccc(C)c(Cl)c2)cc1 | -28.1% | ? | -18.9% | . | -25.4%[46.1 µM] | -27.6
Cn1ncc2c(O/N=C(\N)c3ccc(C(F)(F)F)cc3)ncnc21 | . | 22.4µM* | . | . | . | -18.5
CC(C)(CCl)C(=O)Nc1ccc(C(F)(F)F)cc1 | -14.3% | 5.9% | -12.5% | -5.6%[46.1 µM] | 1.6% | -76.4*
CCOc1ccc(NC(=O)c2ccc3c(=O)n4c(nc3c2)CCCCC4)cc1 | -4.6% | ? | ? | -2.2%[46.1 µM] | -2.3%[46.1 µM] | -63.1*!
CCCCc1nc(NCCNC(=O)c2ccco2)c(C#N)c2c1CSC(C)(C)C2 | . | ? | . | -14.6% | 3.2% | 16.4
Cc1cccc(NCC(=O)N/N=C\c2cccc(Oc3ccccc3)c2)c1 | . | ? | . | ? | ? | -67.2*
COc1cccc(NC(=O)Nc2ccc3snnc3c2)c1 | -27.7% | 13.4% | ? | ? | 22.6%[46.1 µM] | -22.6
O=C(Nc1cccc(Nc2ccccc2)c1)c1cnn2c1NC(=C1CC1)C=C2C(F)F | -12.5% | . | -18.4% | . | . | .
